In PubChem BioAssay (NCI):
Where “and” joins values, the source holds several entries; their conditions need not be identical. Equal entries are not always repeated. About 83,000 compounds went through this panel and 20% of them were active in at least one assay; those are over-represented in the sample as a whole.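 Activity criterion: percent growth below 10, measured after cells in 96-well plates were exposed to a single compound concentration for 48 hours.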 Calls of active or inactive are those of the source.

Legend:
Assay in all cases: NCI-60 one-dose screen, 48 h (100 = growth as untreated, 0 = no growth, -100 = all killed)
Details in all cases: 10 µM unless noted
NCI-H23 lung = system: NCI-H23 lung
NCI-H226 lung = system: NCI-H226 lung
NCI-H322M lung = system: NCI-H322M lung
HOP-62 NSCLC = system: HOP-62 NSCLC
NCI-H460 lung = system: NCI-H460 lung
HOP-92 NSCLC = system: HOP-92 NSCLC
A549/ATCC NSCLC = system: A549/ATCC NSCLC
786-0 renal = system: 786-0 renal
COLO 205 colon = system: COLO 205 colon
DU-145 prostate = system: DU-145 prostate
K-562 leukemia = system: K-562 leukemia
MALME-3M melanoma = system: MALME-3M melanoma
MDA-MB-231 breast = system: MDA-MB-231 breast
RXF 393 renal = system: RXF 393 renal
SF-268 CNS = system: SF-268 CNS
SF-295 CNS = system: SF-295 CNS
SF-539 CNS = system: SF-539 CNS
UACC-257 melanoma = system: UACC-257 melanoma
M14 melanoma = system: M14 melanoma
NCI-H522 lung = system: NCI-H522 lung

Measured: growth

CC1=CC(O)C2CC1C2(C)C (stereo not drawn)
inactive: NCI-H23 lung 112% and 110% | NCI-H226 lung 98.1% and 97.9% | NCI-H322M lung 101% and 97.1% | HOP-62 NSCLC 93.4% and 102% | NCI-H460 lung 108% | HOP-92 NSCLC 100% and 78.2% | A549/ATCC NSCLC 91.9% and 106% | 786-0 renal 95.7% and 110% | COLO 205 colon 94.5% and 112% | DU-145 prostate 108% and 122% | K-562 leukemia 96.6% and 93.4% | MALME-3M melanoma 97.6% and 107% | MDA-MB-231 breast 99.1% and 110% | RXF 393 renal 115% and 104% | SF-268 CNS 104% and 113% | SF-295 CNS 103% | SF-539 CNS 99.8% and 110% | UACC-257 melanoma 95.9% and 110% | M14 melanoma 97.3% and 109%

Nc1nc(N)c2nc(CNc3ccc(C(=O)NC(CCC(=O)O)C(=O)O)cc3)cnc2n1 (stereo not drawn)
10.8% (inactive) and 9.2% (active): M14 melanoma
inactive: NCI-H23 lung 24.8% and 22.4% | NCI-H226 lung 60.5% and 52% | NCI-H322M lung 51.2% and 50.8% | HOP-62 NSCLC 39.1% and 11.7% | NCI-H460 lung 15.2% and 12.2% | HOP-92 NSCLC 69.9% and 43.7% | A549/ATCC NSCLC 28.7% and 36.9% | COLO 205 colon 56.1% and 32.8% | DU-145 prostate 28.2% and 21.8% | K-562 leukemia 18.7% and 32% | MALME-3M melanoma 47.8% and 48.3% | MDA-MB-231 breast 78.1% and 60.1% | RXF 393 renal 48% and 76.4% | SF-268 CNS 26.6% and 27.3% | SF-295 CNS 26% and 12.9% | SF-539 CNS 21.3% and 18.4% | UACC-257 melanoma 57.8% and 52.2%
13.9% (inactive) and 8.47% (active): 786-0 renal

Cc1cc(C(C)(CC(C)C)c2ccc(O)c(C)c2)ccc1O
inactive: NCI-H23 lung 108% | NCI-H226 lung 93% | NCI-H322M lung 94.6% | HOP-62 NSCLC 104% | NCI-H460 lung 104% | HOP-92 NSCLC 88.3% | A549/ATCC NSCLC 81.5% | 786-0 renal 102% | COLO 205 colon 125% | DU-145 prostate 112% | K-562 leukemia 97.1% | MALME-3M melanoma 109% | MDA-MB-231 breast 88% | RXF 393 renal 93% | SF-268 CNS 104% | SF-295 CNS 97.8% | SF-539 CNS 96.6% | UACC-257 melanoma 84.8% | M14 melanoma 94.2%

CC(=O)Nc1cccc2cc(O)ccc12
inactive: NCI-H23 lung 99% and 101% and 103% | NCI-H226 lung 98.2% and 98.1% and 102% | NCI-H322M lung 110% and 116% | HOP-62 NSCLC 100% and 93.1% and 95.8% | NCI-H460 lung 114% and 103% and 105% | HOP-92 NSCLC 64.6% and 88.7% and 73.6% | A549/ATCC NSCLC 118% and 111% and 98.6% | 786-0 renal 109% and 104% and 98.9% | COLO 205 colon 106% and 110% and 104% | DU-145 prostate 118% and 110% and 111% | K-562 leukemia 108% and 113% and 99.7% | MALME-3M melanoma 101% and 127% and 98.3% | MDA-MB-231 breast 102% and 95.1% and 95.8% | RXF 393 renal 123% and 98% and 105% | SF-268 CNS 111% and 94.6% and 99.6% | SF-295 CNS 84.7% and 130% and 99% | SF-539 CNS 96.4% and 96.8% and 98.5% | UACC-257 melanoma 123% and 103% and 90.3% | M14 melanoma 91.7% and 98.2%

N#CSCc1ccc(CSC#N)c(Cl)c1
inactive: NCI-H23 lung 85.1% | NCI-H226 lung 93.1% | NCI-H322M lung 106% | HOP-62 NSCLC 129% | NCI-H460 lung 75.5% | NCI-H522 lung 15.7% | A549/ATCC NSCLC 75.8% | 786-0 renal 73.2% | COLO 205 colon 45% | DU-145 prostate 42.5% | K-562 leukemia 33.8% | MALME-3M melanoma 54.3% | MDA-MB-231 breast 52.5% | RXF 393 renal 72.2% | SF-268 CNS 65.8% | SF-295 CNS 102% | SF-539 CNS 58.8% | UACC-257 melanoma 67.6% | M14 melanoma 50.7%

CN=C(N)N/N=C(\C)c1ccc2c(c1)Cc1cc(/C(C)=N/NC(N)=NC)ccc1-2
active: NCI-H23 lung -56.6% | NCI-H226 lung -61.2% | NCI-H322M lung -1.93% | HOP-62 NSCLC -82.7% | NCI-H460 lung -69.9% | NCI-H522 lung -35% | A549/ATCC NSCLC -17.6% | 786-0 renal -49.7% | COLO 205 colon -67.1% | DU-145 prostate -35.5% | K-562 leukemia -7.26% | MALME-3M melanoma -65.5% | MDA-MB-231 breast -33.8% | RXF 393 renal -21.2% | SF-268 CNS -61% | SF-295 CNS -28.1% | SF-539 CNS -89% | M14 melanoma -85.7%
inactive: UACC-257 melanoma 56.5%

Cc1ccc(C(=Nc2ccccc2)N=P(c2ccccc2)(c2ccccc2)c2ccccc2)cc1
active: NCI-H23 lung -24.5% | NCI-H226 lung -46.2% | NCI-H322M lung -29.4% | HOP-62 NSCLC -90.2% | NCI-H460 lung -75.2% | HOP-92 NSCLC -43.1% | A549/ATCC NSCLC 6.89% | 786-0 renal -55% | COLO 205 colon -87.8% | DU-145 prostate -0.576% | MALME-3M melanoma -67.8% | MDA-MB-231 breast -41% | RXF 393 renal -23.3% | SF-268 CNS -0.449% | SF-295 CNS -93.4% | SF-539 CNS -42.9% | UACC-257 melanoma -17.3% | M14 melanoma -79%
inactive: K-562 leukemia 15.6%

NC(N)=N/N=C/c1ccc([N+](=O)[O-])o1
active: COLO 205 colon 3.2%
inactive: NCI-H23 lung 65.5% | NCI-H226 lung 100% | NCI-H322M lung 87.2% | HOP-62 NSCLC 113% | NCI-H460 lung 80.2% | HOP-92 NSCLC 106% | A549/ATCC NSCLC 80.2% | 786-0 renal 98% | DU-145 prostate 91.5% | K-562 leukemia 94.6% | MALME-3M melanoma 68.1% | MDA-MB-231 breast 105% | RXF 393 renal 95.7% | SF-268 CNS 90.3% | SF-295 CNS 93.4% | SF-539 CNS 104% | UACC-257 melanoma 67.1% | M14 melanoma 99.1%

Cc1ccc2nc(C[n+]3ccc4ccccc4c3)ccc2c1
inactive: NCI-H23 lung 42% | NCI-H226 lung 68.9% | NCI-H322M lung 97.6% | HOP-62 NSCLC 69.9% | NCI-H460 lung 55% | HOP-92 NSCLC 28% | A549/ATCC NSCLC 51.7% | 786-0 renal 92.2% | COLO 205 colon 27.3% | DU-145 prostate 76% | K-562 leukemia 44.2% | MALME-3M melanoma 61.2% | MDA-MB-231 breast 73.5% | RXF 393 renal 93.6% | SF-268 CNS 70.4% | SF-295 CNS 59% | SF-539 CNS 71.9% | UACC-257 melanoma 24.9% | M14 melanoma 45.8%

O=C(/C=C/C=C/c1ccccc1)c1ccco1
inactive: NCI-H23 lung 92.2% | NCI-H226 lung 109% | NCI-H322M lung 110% | HOP-62 NSCLC 117% | NCI-H460 lung 94.7% | HOP-92 NSCLC 96.1% | A549/ATCC NSCLC 101% | 786-0 renal 104% | COLO 205 colon 103% | DU-145 prostate 99.7% | K-562 leukemia 43% | MALME-3M melanoma 113% | MDA-MB-231 breast 102% | RXF 393 renal 46% | SF-268 CNS 91.5% | SF-295 CNS 112% | SF-539 CNS 106% | UACC-257 melanoma 108% | M14 melanoma 93.9%

CC(C)c1ccc2nc3ccc(C(=O)NCCN4CCN(c5ccccc5)CC4)cn3c(=O)c2c1
active: RXF 393 renal 3.14%
inactive: NCI-H23 lung 50.5% | NCI-H226 lung 38.4% | NCI-H322M lung 86.8% | HOP-62 NSCLC 90.9% | NCI-H460 lung 65.2% | HOP-92 NSCLC 58.1% | A549/ATCC NSCLC 57.3% | 786-0 renal 34.4% | COLO 205 colon 45.8% | DU-145 prostate 80% | K-562 leukemia 45.1% | MALME-3M melanoma 48.3% | MDA-MB-231 breast 59.3% | SF-268 CNS 72.9% | SF-295 CNS 23.1% | SF-539 CNS 40.8% | UACC-257 melanoma 60.2% | M14 melanoma 63.8%

CC1SC(=S)N(c2ccc(Cl)cc2)C1=O (stereo not drawn)
inactive: NCI-H23 lung 104% and 92.2% | NCI-H226 lung 92.9% and 97.2% | NCI-H322M lung 89.5% and 89.8% | HOP-62 NSCLC 92.4% and 92.7% | NCI-H460 lung 100% and 108% | HOP-92 NSCLC 77.6% | A549/ATCC NSCLC 93.8% and 95.7% | 786-0 renal 91.5% and 93.1% | COLO 205 colon 124% and 107% | DU-145 prostate 104% and 96.3% | K-562 leukemia 84.1% and 78.8% | MALME-3M melanoma 104% and 108% | MDA-MB-231 breast 99.6% and 86.4% | RXF 393 renal 116% | SF-268 CNS 109% and 84.1% | SF-295 CNS 96% and 98.8% | SF-539 CNS 98.5% and 70.7% | UACC-257 melanoma 97.9% | M14 melanoma 111% and 105%
